Measurements from PubChem BioAssay (EPA / NIEHS).
Results filed as inconclusive are left out. The source made the active and inactive calls. The calls were made as follows, unless noted: active = hit-call score of the fitted dose curve at least 0.9, where 1 is the maximum; inactive = score below 0.9.

Tests used:
[1] = target: Glucocorticoid receptor (Homo sapiens) (UniProt P04150); assay: ATG_GR_TRANS: Attagene TRANS-FACTORIAL HepG2 Assay for human Glucocorticoid Receptor (GR) (AID 2282978; active = hit-call score of the fitted dose curve at least 0.9, where 1 is the maximum;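 also: activators score as hits since higher reporter transcript over DMSO is fitted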); settings: HepG2 Attagene TRANS GR reporter, mRNA transcription
Sequence of Glucocorticoid receptor (Homo sapiens) (P04150 whole entry, looked up, the tested form may be a part): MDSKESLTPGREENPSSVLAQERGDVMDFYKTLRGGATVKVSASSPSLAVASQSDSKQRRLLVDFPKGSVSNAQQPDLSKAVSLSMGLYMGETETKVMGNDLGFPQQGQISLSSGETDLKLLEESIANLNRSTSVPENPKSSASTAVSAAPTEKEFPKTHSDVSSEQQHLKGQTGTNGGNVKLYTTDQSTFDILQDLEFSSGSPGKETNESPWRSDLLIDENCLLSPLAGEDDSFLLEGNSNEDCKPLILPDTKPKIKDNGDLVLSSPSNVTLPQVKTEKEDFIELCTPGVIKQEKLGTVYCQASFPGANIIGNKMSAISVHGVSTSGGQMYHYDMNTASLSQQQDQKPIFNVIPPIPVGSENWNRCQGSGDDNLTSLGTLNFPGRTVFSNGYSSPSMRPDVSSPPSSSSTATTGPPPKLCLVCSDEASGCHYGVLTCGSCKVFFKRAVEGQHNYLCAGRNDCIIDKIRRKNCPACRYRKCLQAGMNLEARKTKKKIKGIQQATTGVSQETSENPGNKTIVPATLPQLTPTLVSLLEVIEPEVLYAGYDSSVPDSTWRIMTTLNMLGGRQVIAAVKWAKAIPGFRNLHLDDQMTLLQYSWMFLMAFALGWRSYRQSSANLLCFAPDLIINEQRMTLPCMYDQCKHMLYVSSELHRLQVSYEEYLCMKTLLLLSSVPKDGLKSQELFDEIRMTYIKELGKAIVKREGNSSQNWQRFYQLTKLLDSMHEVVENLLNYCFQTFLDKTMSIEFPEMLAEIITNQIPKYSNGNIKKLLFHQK
Summary of the method: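 Transient MRTU transfection of HepG2 (GAL4-UAS reporters, exogenous NR-GAL4 chimeras), 24 h dosing. Readout: reporter transcript via RT-PCR + capillary electrophoresis fluorescence. Positive direction vs DMSO baseline.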

[2] = target: Oxysterols receptor LXR-beta (Homo sapiens) (UniProt P55055); assay: ATG_LXRb_TRANS: Attagene TRANS-FACTORIAL HepG2 Assay for human Liver X Receptor beta (LXRb) (AID 2282981; active = hit-call score of the fitted dose curve at least 0.9, where 1 is the maximum); settings: HepG2 Attagene TRANS GAL4-LXRb reporter, mRNA
Sequence of Oxysterols receptor LXR-beta (Homo sapiens) (P55055 whole entry, looked up, the tested form may be a part): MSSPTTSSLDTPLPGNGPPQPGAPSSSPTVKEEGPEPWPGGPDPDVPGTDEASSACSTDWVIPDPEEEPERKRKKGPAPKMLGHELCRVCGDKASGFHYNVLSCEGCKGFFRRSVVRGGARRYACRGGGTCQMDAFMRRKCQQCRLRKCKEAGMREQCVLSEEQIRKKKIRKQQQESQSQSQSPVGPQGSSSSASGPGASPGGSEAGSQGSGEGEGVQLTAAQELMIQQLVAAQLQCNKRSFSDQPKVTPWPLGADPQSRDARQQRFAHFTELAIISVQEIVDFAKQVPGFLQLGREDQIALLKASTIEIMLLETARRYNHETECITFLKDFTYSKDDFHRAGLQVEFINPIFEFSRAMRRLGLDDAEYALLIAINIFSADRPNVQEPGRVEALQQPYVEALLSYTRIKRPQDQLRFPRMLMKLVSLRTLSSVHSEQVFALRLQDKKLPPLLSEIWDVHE
Summary of the method: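 Liver-derived HepG2 cells transfected with Gal4-responsive reporters were dosed for 24 h. Activation was scored as rise in reporter mRNA, by RT-PCR and capillary electrophoresis, above DMSO baseline.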

[3] = target: Hepatocyte nuclear factor 4-alpha (Homo sapiens) (UniProt P41235); assay: ATG_HNF4a_TRANS: Attagene TRANS-FACTORIAL HepG2 Assay for human Hepatocyte Nuclear Factor 4 alpha (HNF4a) (AID 2282982; active = hit-call score of the fitted dose curve at least 0.9, where 1 is the maximum); settings: HepG2 HNF4a transactivation reporter, mRNA readout
Sequence of Hepatocyte nuclear factor 4-alpha (Homo sapiens) (P41235 whole entry, looked up, the tested form may be a part): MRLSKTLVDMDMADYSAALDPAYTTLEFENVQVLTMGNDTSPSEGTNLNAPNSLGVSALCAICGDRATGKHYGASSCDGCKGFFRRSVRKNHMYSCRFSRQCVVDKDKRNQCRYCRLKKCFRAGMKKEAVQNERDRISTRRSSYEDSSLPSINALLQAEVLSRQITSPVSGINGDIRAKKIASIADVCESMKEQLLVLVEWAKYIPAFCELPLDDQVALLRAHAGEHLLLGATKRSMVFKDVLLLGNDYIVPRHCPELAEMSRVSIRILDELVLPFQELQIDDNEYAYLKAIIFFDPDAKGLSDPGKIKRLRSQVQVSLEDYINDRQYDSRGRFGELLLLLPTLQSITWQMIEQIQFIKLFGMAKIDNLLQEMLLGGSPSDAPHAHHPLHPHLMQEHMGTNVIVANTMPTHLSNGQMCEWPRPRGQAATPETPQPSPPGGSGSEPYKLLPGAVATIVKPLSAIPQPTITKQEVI
Summary of the method: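 Using HepG2 liver cells transfected with GAL4-UAS reporter units, chemical-induced mRNA increases were assessed after 24 hours. Fluorescent RT-PCR fragments were separated by capillary electrophoresis and compared with DMSO negative controls.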

[4] = ATG_M_06_TRANS: Attagene TRANS-FACTORIAL HepG2 Assay for M06 Transcription Factor (Internal Marker) (AID 2282983; active = hit-call score of the fitted dose curve at least 0.9, where 1 is the maximum); settings: HepG2 Attagene TRANS M06 internal marker reporter
Summary of the method: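 Read-out: fluorescent reporter cDNA fragments resolved by capillary electrophoresis after RT-PCR and HpaI cut. Source cells were HepG2 carrying transfected multi-reporter GAL4 constructs, dosed 24 h. Increase over DMSO control analysed.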

[5] = ATG_M_32_TRANS: Attagene TRANS-FACTORIAL HepG2 Assay for M32 Transcription Factor (Internal Marker) (AID 2282984; active = hit-call score of the fitted dose curve at least 0.9, where 1 is the maximum;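 also: transcript level of a background control reporter unit measured by RT-PCR and capillary electrophoresis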); settings: HepG2 Attagene TRANS M32 internal marker reporter
Summary of the method: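 Fluorescence-detected mRNA induction, HepG2 liver cells, 24 h after dosing. Multiple GAL4-UAS reporter units introduced by transient transfection; background-control endpoint analysed for gain of signal against DMSO.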

[6] = target: Transcriptional activator Myb (Homo sapiens) (UniProt P10242); assay: ATG_Myb_CIS: Attagene CIS-FACTORIAL HepG2 Assay for human Myeloblastosis (Myb) Proto-Oncogene Transcription Factor (AID 2282986); settings: HepG2 Attagene CIS-FACTORIAL Myb reporter transcription; actives raise or lower the signal
Sequence of Transcriptional activator Myb (Homo sapiens) (P10242 whole entry, looked up): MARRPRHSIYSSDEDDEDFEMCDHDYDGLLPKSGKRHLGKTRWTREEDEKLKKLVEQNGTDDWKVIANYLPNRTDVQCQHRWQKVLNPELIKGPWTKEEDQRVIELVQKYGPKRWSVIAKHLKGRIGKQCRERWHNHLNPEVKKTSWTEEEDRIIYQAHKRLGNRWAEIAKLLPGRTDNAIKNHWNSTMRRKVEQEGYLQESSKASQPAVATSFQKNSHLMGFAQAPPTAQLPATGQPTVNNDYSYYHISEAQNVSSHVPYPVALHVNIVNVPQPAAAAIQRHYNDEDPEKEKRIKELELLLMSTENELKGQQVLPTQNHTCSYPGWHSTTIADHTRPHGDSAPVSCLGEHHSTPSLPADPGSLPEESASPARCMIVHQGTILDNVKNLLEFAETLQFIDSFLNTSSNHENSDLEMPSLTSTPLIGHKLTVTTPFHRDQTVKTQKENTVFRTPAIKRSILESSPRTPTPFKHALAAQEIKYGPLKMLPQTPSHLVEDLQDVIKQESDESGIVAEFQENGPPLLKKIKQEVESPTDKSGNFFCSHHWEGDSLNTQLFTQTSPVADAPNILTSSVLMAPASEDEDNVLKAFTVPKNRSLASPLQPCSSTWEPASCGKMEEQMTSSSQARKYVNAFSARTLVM
Summary of the method: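 HepG2, transient MRTU transfection (cis-element promoters, endogenous TF activity), 24 h compound exposure. Readout: reporter mRNA via RT-PCR, 6-FAM labeling, HpaI digest, capillary electrophoresis. Gain/loss fit vs DMSO.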

[7] = target: Nuclear respiratory factor 1 (Homo sapiens) (UniProt Q16656); assay: ATG_NRF1_CIS: Attagene CIS-FACTORIAL HepG2 Assay for human Nuclear Respiratory Factor 1 (NRF1) Orphan Gene (AID 2282987); settings: HepG2 NRF1 cis-element reporter, Attagene multiplex; actives raise or lower the signal
Sequence of Nuclear respiratory factor 1 (Homo sapiens) (Q16656 whole entry, looked up): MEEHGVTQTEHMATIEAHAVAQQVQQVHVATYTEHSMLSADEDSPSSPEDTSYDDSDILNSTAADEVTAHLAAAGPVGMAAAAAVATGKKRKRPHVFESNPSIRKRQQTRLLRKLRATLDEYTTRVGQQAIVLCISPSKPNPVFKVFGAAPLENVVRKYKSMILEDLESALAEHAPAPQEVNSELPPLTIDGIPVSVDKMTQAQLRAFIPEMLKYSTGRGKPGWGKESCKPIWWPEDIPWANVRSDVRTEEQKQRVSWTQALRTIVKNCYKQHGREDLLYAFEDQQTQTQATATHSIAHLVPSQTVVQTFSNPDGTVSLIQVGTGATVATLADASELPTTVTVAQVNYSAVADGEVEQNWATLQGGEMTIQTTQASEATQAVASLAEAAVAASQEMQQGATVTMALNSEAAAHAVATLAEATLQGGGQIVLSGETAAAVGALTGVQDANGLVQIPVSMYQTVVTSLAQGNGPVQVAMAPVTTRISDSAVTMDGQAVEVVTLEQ
Summary of the method: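 Endogenous NRF1-driven reporter transcription measured in transiently transfected human HepG2 liver cells. Readout: reporter mRNA by RT-PCR and capillary electrophoresis with fluorescence detection, 24 h post-dosing. Gain or loss of signal fitted relative to DMSO baseline.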

[8] = ATG_NFI_CIS: Attagene CIS-FACTORIAL HepG2 Assay for human Nuclear Factor I (NFI) (AID 2282989); settings: HepG2 cis-regulatory reporter, NFI response element transcription; actives raise or lower the signal
Summary of the method: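 Cells: human liver HepG2, transiently transfected with promoter-regulated reporter transcription units. Exposure 24 h. Detection: fluorescent RT-PCR products separated by capillary electrophoresis, normalised to DMSO negative control.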

[9] = target: Myc proto-oncogene protein (Homo sapiens) (UniProt P01106); assay: ATG_Myc_CIS: Attagene CIS-FACTORIAL HepG2 Assay for human Myelocytomatosis (Myc) Proto-Oncogene Transcription Factor (AID 2282990); settings: HepG2, Attagene cis-reporter transcription factor activity; actives raise or lower the signal
Sequence of Myc proto-oncogene protein (Homo sapiens) (P01106 whole entry, looked up): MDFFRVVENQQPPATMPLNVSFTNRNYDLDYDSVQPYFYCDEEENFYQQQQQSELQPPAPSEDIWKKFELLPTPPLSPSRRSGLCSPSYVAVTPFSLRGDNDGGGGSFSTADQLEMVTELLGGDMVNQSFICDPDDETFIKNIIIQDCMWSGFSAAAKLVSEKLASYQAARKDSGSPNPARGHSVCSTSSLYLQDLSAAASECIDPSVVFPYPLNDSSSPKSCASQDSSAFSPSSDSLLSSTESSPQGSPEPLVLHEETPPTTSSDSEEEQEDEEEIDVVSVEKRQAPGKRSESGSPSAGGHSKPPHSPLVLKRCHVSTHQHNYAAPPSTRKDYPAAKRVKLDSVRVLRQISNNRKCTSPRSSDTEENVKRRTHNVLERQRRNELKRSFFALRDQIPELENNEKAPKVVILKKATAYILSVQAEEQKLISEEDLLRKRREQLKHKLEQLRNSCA
Summary of the method: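 Multiplexed cis-reporter transcription in HepG2 cells after 24 h chemical treatment. Reporter mRNA measured by RT-PCR and capillary electrophoresis fluorescence; activity fitted bidirectionally against DMSO control.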

[10] = ATG_NF_kB_CIS: Attagene CIS-FACTORIAL HepG2 Assay for human Nuclear Factor Kappa B (NF-kB) (AID 2282991); settings: HepG2 Attagene cis-factorial NF-kB reporter mRNA; actives raise or lower the signal
Summary of the method: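 Read-out: reporter transcript levels quantified by RT-PCR plus capillary electrophoresis of 6-FAM-labelled, HpaI-cut fragments. Transfected HepG2 cells, 24 h compound exposure, endogenous NF-kB-driven cis element; gain or loss scored versus DMSO.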

[11] = ATG_NRF2_ARE_CIS: Attagene CIS-FACTORIAL HepG2 Assay for human Nuclear Factor Erythroid 2 Related Factor 2 (NFR2) response to Antioxidant Response Elements (ARE) (AID 2282992); settings: HepG2 Attagene ARE/NRF2 reporter, transcription factor activity; actives raise or lower the signal
Summary of the method: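 Endogenous transcription factor activity in human liver HepG2 cells is tracked via a cis-element-driven reporter within a multiplexed set. mRNA induction is read by RT-PCR and capillary electrophoresis after 24 h, with DMSO as baseline.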

[12] = ATG_Oct_MLP_CIS: Attagene CIS-FACTORIAL HepG2 Assay for human Octamer-Binding Transcription Factor (Oct) (AID 2282993); settings: HepG2 Attagene cis-factorial Oct reporter, mRNA; actives raise or lower the signal
Summary of the method: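 HepG2, transient MRTU transfection, cis promoter elements; 24 h dosing; RT-PCR/CE fluorescence read-out of reporter mRNA; fit both directions vs DMSO.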

[13] = BSK_3C_TissueFactor: BioMAP Diversity Plus: 3C Assay for Tissue Factor Biomarker Activity (AID 2282997); settings: BioMAP 3C HUVEC, tissue factor biomarker readout; actives raise or lower the signal
Summary of the method: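 HUVEC, 3C system, 24 h post-dose; Tissue Factor by ELISA; bidirectional fit vs DMSO baseline.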

[14] = BSK_3C_VCAM1: BioMAP Diversity Plus: 3C Assay for Vascular cell adhesion molecule 1 (VCAM1) Biomarker Activity (AID 2282999); settings: BioMAP 3C HUVEC, VCAM1 ELISA, cytokine-stimulated; actives raise or lower the signal
Summary of the method: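 Vascular primary endothelium (human umbilical vein) was exposed to chemicals and assayed 24 h later. VCAM-1 levels came from ELISA, with DMSO serving as baseline for bidirectional fitting.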

[15] = target: Oxysterols receptor LXR-alpha (Homo sapiens) (UniProt Q13133); assay: ATG_LXRa_TRANS: Attagene TRANS-FACTORIAL HepG2 Assay for human Liver X Receptor alpha (LXRa) (AID 2282980; active = hit-call score of the fitted dose curve at least 0.9, where 1 is the maximum); settings: HepG2 Attagene TRANS reporter, LXRa transactivation
Sequence of Oxysterols receptor LXR-alpha (Homo sapiens) (Q13133 whole entry, looked up, the tested form may be a part): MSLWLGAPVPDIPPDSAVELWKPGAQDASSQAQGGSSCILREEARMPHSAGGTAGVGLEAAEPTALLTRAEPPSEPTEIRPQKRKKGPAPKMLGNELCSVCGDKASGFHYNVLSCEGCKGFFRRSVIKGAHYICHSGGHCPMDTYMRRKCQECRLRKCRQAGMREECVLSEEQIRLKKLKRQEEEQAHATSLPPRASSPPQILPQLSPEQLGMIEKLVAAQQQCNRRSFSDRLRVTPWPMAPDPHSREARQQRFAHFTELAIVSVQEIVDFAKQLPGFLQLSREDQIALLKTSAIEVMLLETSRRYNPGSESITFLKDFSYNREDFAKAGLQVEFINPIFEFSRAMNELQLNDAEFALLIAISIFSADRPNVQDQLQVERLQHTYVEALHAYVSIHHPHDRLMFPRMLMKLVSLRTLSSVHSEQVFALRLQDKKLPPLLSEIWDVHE
Summary of the method: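 Read-out: reporter transcript levels by RT-PCR plus capillary electrophoresis, fluorescence intensity. Transiently transfected HepG2, exogenous NR-GAL4 chimera, GAL4-UAS reporters; 24 h compound exposure. Activity = increase over DMSO negative control.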

[16] = target: Nuclear receptor subfamily 4 group A member 2 (Homo sapiens) (UniProt P43354); assay: ATG_NURR1_TRANS: Attagene TRANS-FACTORIAL HepG2 Assay for human Nuclear Receptor Related Protein 1 (NURR1) (AID 2282985; active = hit-call score of the fitted dose curve at least 0.9, where 1 is the maximum); settings: HepG2 Attagene TRANS reporter, mRNA readout
Sequence of Nuclear receptor subfamily 4 group A member 2 (Homo sapiens) (P43354 whole entry, looked up, the tested form may be a part): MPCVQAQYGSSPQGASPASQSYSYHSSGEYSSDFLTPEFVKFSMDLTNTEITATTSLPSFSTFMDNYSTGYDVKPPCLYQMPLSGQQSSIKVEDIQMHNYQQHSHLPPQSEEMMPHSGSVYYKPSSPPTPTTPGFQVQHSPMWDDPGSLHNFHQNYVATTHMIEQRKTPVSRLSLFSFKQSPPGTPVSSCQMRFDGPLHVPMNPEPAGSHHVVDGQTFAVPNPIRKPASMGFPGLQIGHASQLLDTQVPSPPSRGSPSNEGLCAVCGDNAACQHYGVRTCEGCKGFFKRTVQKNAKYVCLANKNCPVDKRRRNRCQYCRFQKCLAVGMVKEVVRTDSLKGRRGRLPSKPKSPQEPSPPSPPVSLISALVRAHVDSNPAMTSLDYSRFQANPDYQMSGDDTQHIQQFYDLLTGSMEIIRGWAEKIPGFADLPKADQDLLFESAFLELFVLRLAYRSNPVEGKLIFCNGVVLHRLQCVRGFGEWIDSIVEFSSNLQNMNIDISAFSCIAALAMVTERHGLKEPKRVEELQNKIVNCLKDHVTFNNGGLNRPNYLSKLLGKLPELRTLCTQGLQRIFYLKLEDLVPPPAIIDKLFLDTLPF
Summary of the method: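 Chimeric NR-Gal4 proteins were expressed in human HepG2 cells bearing GAL4-UAS reporter units, and induced reporter mRNA was quantified 24 h post-dosing by RT-PCR and capillary electrophoresis.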

[17] = BSK_3C_uPAR: BioMAP Diversity Plus: 3C Assay for Urokinase-type plasminogen activator receptor (uPAR) Biomarker Activity (AID 2282998); settings: BioMAP 3C HUVEC, uPAR biomarker ELISA; actives raise or lower the signal
Summary of the method: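 A multiplexed primary-cell system built on human umbilical vein endothelium was used, with chemical present for 24 h before reading. Cell-surface uPAR was detected by ELISA; signal change in either direction counted against DMSO.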

[18] = target: Cellular tumor antigen p53 (Homo sapiens) (UniProt P04637); assay: ATG_p53_CIS: Attagene CIS-FACTORIAL HepG2 Assay for human p53 Transcription Factor (AID 2282994); settings: HepG2 p53 cis-element reporter, Attagene mRNA; actives raise or lower the signal
Sequence of Cellular tumor antigen p53 (Homo sapiens) (P04637 whole entry, looked up, the tested form may be a part): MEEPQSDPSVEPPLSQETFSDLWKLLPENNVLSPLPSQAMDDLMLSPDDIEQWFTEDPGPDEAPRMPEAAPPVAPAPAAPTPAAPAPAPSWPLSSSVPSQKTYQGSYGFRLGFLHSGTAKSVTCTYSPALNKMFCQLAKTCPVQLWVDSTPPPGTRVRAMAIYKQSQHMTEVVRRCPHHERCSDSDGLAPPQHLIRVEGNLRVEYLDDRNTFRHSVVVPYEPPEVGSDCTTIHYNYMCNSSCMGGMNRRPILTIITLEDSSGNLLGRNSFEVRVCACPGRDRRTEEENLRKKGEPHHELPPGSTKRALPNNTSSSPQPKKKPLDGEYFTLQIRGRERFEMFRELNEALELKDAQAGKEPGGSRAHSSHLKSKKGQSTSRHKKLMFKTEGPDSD
Summary of the method: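 Steps: transfect HepG2 with multiplexed cis reporter constructs; dose chemicals 24 h; extract RNA, reverse-transcribe, PCR-amplify reporter sequences; FAM-label, HpaI-digest, resolve fragments by CE. Activity fitted both directions relative to DMSO.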

[19] = target: Bile acid receptor (Homo sapiens) (UniProt Q96RI1); assay: ATG_FXR_TRANS: Attagene TRANS-FACTORIAL HepG2 Assay for Farnesoid X Receptor (FXR) (AID 2282979; active = hit-call score of the fitted dose curve at least 0.9, where 1 is the maximum;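 also: hits raise reporter mRNA above DMSO so AC50 marks FXR activation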); settings: HepG2 Attagene TRANS FXR-GAL4 reporter transcription
Summary of the method: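 Read-out: fluorescent reporter transcripts quantified by capillary electrophoresis after RT-PCR of total RNA. Source cells were HepG2 transiently carrying chimeric NR-GAL4 plus GAL4-UAS reporter units, dosed 24 h. Activity fitted upward relative to DMSO baseline.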

Measured: AC50

[2H]C1([2H])[n+]2ccccc2-c2cccc[n+]2C1([2H])[2H]
active: [8] 50 µM | [9] 13.3 µM | [10] 13.2 µM | [11] 14.8 µM
not listed: [15] | [16] | [17] | [18] | [19]
inactive: all other assays above

CN1CSC(=S)N(C)C1
active: [8] 69.1 µM | [11] 21.7 µM | [12] 24.6 µM | [14] 21.5 µM
not listed: [3] | [17] | [18] | [19]
inactive: all other assays above

CCC(C)Nc1c([N+](=O)[O-])cc(C(C)(C)C)cc1[N+](=O)[O-] (stereo not drawn)
inactive: [15] | [3] | [16] | [6] | [7] | [8] | [9] | [13]
active: [11] 8.79 µM | [12] 15.1 µM | [14] 24.8 µM

O=C(NC(=O)c1c(F)cccc1F)Nc1ccc(OC(F)(F)C(F)OC(F)(F)F)c(Cl)c1 (stereo not drawn)
active: [11] 13.8 µM | [12] 19.9 µM
not listed: [1] | [5] | [16] | [17] | [18] | [19]
inactive: all other assays above

CNC(=O)Oc1ccccc1OC(C)C
not listed: [3] | [4] | [5] | [15] | [17] | [18] | [19]
inactive: all other assays above

CC1(c2ccc(Oc3ccccc3)cc2)OC(=O)N(Nc2ccccc2)C1=O (stereo not drawn)
active: [11] 1.61 µM | [12] 2.01 µM | [13] 29.5 µM | [14] 33 µM
not listed: [4] | [10] | [17] | [18] | [19]
inactive: all other assays above

CC(C)OC(=O)Nc1cccc(Cl)c1
active: [11] 21 µM | [12] 39.4 µM
not listed: [1] | [18] | [19]
inactive: all other assays above

CC(C)N(C(=O)COc1nnc(C(F)(F)F)s1)c1ccc(F)cc1
active: [10] 12.6 µM | [11] 20.7 µM | [12] 17.2 µM
not listed: [1] | [3] | [4] | [5] | [17] | [19]
inactive: all other assays above

COP(=O)(OC)OC=C(Cl)Cl
active: [11] 35.7 µM | [12] 11.5 µM
not listed: [1] | [15] | [18] | [19]
inactive: all other assays above

COc1cc(OC)nc(NC(=O)NS(=O)(=O)c2cc(NC=O)ccc2C(=O)N(C)C)n1
not listed: [1] | [4] | [5] | [15] | [18]
inactive: all other assays above

CC(C)(C)C(O)/C(=C\c1ccc(Cl)cc1Cl)n1cncn1 (stereo not drawn)
inactive: [2] | [4] | [5] | [6] | [7] | [8] | [9] | [11] | [12]
active: [13] 36.7 µM | [17] 29.4 µM | [14] 25.3 µM

O=C1c2ccccc2C(=O)N1SC(Cl)(Cl)Cl
active: [11] 14.8 µM
not listed: [1] | [4] | [15] | [17] | [18] | [19]
inactive: all other assays above

O=S1OCC2C(CO1)C1(Cl)C(Cl)=C(Cl)C2(Cl)C1(Cl)Cl (stereo not drawn)
active: [13] 29 µM | [17] 15.9 µM | [14] 30.3 µM
not listed: [1] | [15] | [19]
inactive: all other assays above

Cc1[nH]c(=O)n(C(C)(C)C)c(=O)c1Cl
active: [11] 20.1 µM | [12] 24.2 µM
not listed: [1] | [16] | [18] | [19]
inactive: all other assays above
